Growth data for eight molecules are collected here from PubChem BioAssay (NCI).

Compounds without any hit were thinned out: in the full panel of roughly 83,000, 20% have a hit.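 Assay: single dose, 48 h. Readout: percent growth (0 = no net growth; negative = cell death). Active: <10.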 A number with no mark means an inactive call. The source made the active and inactive calls.

Common to all, as to assay: NCI-60 one-dose screen, 48 h (100 = growth as untreated, 0 = no growth, -100 = all killed)
For experiment [1], the system named is NCI-H23 lung. Conditions: 10 µM unless noted.
Experiment [2] concerns NCI-H226 lung. Conditions: 10 µM unless noted.
Experiment [3] deals with NCI-H322M lung. The following applies: 10 µM unless noted.
For experiment [4], the system named is NCI-H460 lung. Conditions: 10 µM unless noted.
In experiment [5] the test system is HOP-92 NSCLC. The following applies: 10 µM.
For experiment [6], the system named is NCI-H522 lung. The following applies: 10 µM.
Experiment [7] has as its system A549/ATCC NSCLC. Conditions: 10 µM unless noted.
The subject of experiment [8] is 786-0 renal. Conditions: 10 µM unless noted.
The test system of experiment [9] is COLO 205 colon. The following applies: 10 µM unless noted.
Experiment [10] deals with DU-145 prostate. The following applies: 10 µM unless noted.
For experiment [11], the system named is K-562 leukemia. Conditions: 10 µM unless noted.
Experiment [12] relates to MALME-3M melanoma. Conditions: 10 µM unless noted.
In experiment [13] the test system is MDA-MB-231 breast. Conditions: 10 µM unless noted.
The subject of experiment [14] is RXF 393 renal. Conditions: 10 µM unless noted.
For experiment [15], the system named is SF-268 CNS. Conditions: 10 µM unless noted.
Experiment [16] concerns SF-295 CNS. The following applies: 10 µM unless noted.
For experiment [17], the system named is SF-539 CNS. The following applies: 10 µM unless noted.
Experiment [18] has as its system UACC-257 melanoma. Conditions: 10 µM unless noted.
In experiment [19] the test system is M14 melanoma. The following applies: 10 µM unless noted.

For the molecule `Cc1ccc([C@@H]2C[C@H](O)Cc3ccccc3N2)s1`, the growth in experiment [1] is 90.7%; in [2], 124%; in experiment [3], 110%; in [4], 101%; in experiment [5] it was 78.8%; in [6], 117%. For the same molecule, the growth in experiment [7] is 104%; in experiment [8], 114%; in [9] it was 98.8%; in experiment [10] it was 111%; in experiment [11], 101%; in [12] it was 104%. The growth is 102% in [13]; 126% in experiment [14]; 106% in [15]; 107% in experiment [16]; 97.4% in [17]; 100% in experiment [18]. Further, the growth in [19] was 125%.
For `CC(=O)Nc1nc(C)c(C(=O)N/N=C/N2CCOCC2)s1`, the growth in experiment [1] is 106%; in experiment [2], 99.8%; in experiment [3] it was 115%; in [4] it was 113%; in [5], 48.4%; in experiment [6] it was 25.3%. The growth in experiment [7] is 111%; in experiment [8], 77.1%; in experiment [9], 127%; in experiment [10] it was 109%; in experiment [11], 174%; in experiment [12], 114%. Further, the growth in [13] was 109%; in experiment [14], 119%; in experiment [15], 103%; in experiment [16], 110%; in experiment [17], 105%; in experiment [18] it was 118%. In addition, the growth in experiment [19] is 113%.
For the molecule `O=S(=O)(O)CCI`, the growth was 102% in experiment [1]; 95.9% in experiment [2]; 101% in experiment [3]; 104% in [4]; 103% in [5]; 103% in experiment [6]. Also, the growth in experiment [7] is 114%; in [8], 106%; in experiment [9] it was 111%; in [10], 112%; in experiment [11] it was 112%; in experiment [12] it was 113%. Also, the growth in experiment [13] is 104%; in experiment [14], 98.8%; in experiment [15], 104%; in experiment [16], 105%; in experiment [17], 102%; in experiment [18], 113%. Moreover, the growth in experiment [19] is 99%.
With `Clc1ccc(N/N=C(\c2ccccc2)c2ccccn2)nc1`, the growth in [1] is 19.2%; in experiment [2], 5.46% (active); in experiment [3], 16.3%; in [4], 1.31% (active); in experiment [5] it was 31.3%; in experiment [6] it was 1.35% (active). Moreover, the growth in [7] is 3.53% (active); in experiment [8], 12.7%; in experiment [9], 15.9%; in experiment [10], 22.7%; in experiment [11] it was 7.96% (active); in experiment [12], 20%. Further, the growth in experiment [13] was 37%; in [14], 24.6%; in experiment [15] it was 10.5%; in experiment [16], 1.66% (active); in [17], -0.842% (active); in experiment [18] it was -7.64% (active). Besides, the growth in [19] was -6.53% (active).
For `O=C(Nc1cccc2[nH]c(C(F)(F)F)nc12)c1ccc(F)cc1`, the growth in [1] was 83.7%; in [2] it was 86.1%; in experiment [3], 101%; in experiment [4], 55%; in [5] it was -9.1% (active); in [6], 51.3%. The growth in experiment [7] is 72.8%; in [8], 91.9%; in [9], 95.1%; in [10] it was 88.3%; in experiment [11] it was 24.8%; in experiment [12], 74%. The growth was 83.7% in experiment [13]; 88% in experiment [14]; 86.1% in experiment [15]; 86.6% in [16]; 80% in [17]; 89.7% in [18]. For the same molecule, the growth in [19] is 92%.
On to `Oc1ccccc1/C=N/N=C/c1c(O)ccc2ccccc12`, for which the growth in experiment [1] is 82%; in [2], 90.8%; in experiment [3], 107%; in experiment [4] it was 88%; in experiment [5] it was 66.9%; in experiment [6] it was 84%. The growth in experiment [7] is 95.6%; in experiment [8] it was 107%; in experiment [9], 104%; in [10], 96.9%; in [11], 78.5%; in [12] it was 91.3%. Besides, the growth in [13] was 69.9%; in experiment [14] it was 109%; in [15] it was 92.5%; in [16], 98.1%; in experiment [17], 96.9%; in experiment [18], 98.2%. In [19], the growth is 80%.
Take `Cc1ccc2c(c1)C(=O)CCS2`: the growth in experiment [1] is 100%; in [2], 101%; in experiment [3], 93.5%; in experiment [4] it was 117%; in [5], 89.1%; in experiment [6], 95.2%. The growth is 97.2% in [7]; 101% in [8]; 98.2% in [9]; 107% in experiment [10]; 114% in experiment [11]; 85% in experiment [12]. For the same molecule, the growth was 94.2% in [13]; 115% in [14]; 112% in [15]; 108% in experiment [16]; 87.3% in experiment [17]; 102% in experiment [18]. Further, in experiment [19], the growth is 96.1%.
For the molecule `C/C(=N\Nc1ccc(Cl)cn1)c1ccc2ccccc2n1`, the growth in experiment [1] was 21%; in experiment [2] it was -5.19% (active); in [3], 16.4%; in [4], 3.21% (active); in experiment [5] it was 34.4%; in experiment [6], 11.9%. For the same molecule, the growth in experiment [7] is 4.29% (active); in experiment [8], 12.9%; in experiment [9], 9.81% (active); in experiment [10] it was 19.9%; in [11], 5.97% (active); in experiment [12] it was 10.6%. Also, the growth is 31.5% in experiment [13]; 30.5% in experiment [14]; 10.3% in experiment [15]; 2.94% (active) in [16]; 3.44% (active) in experiment [17]; -19.9% (active) in [18]. In experiment [19], the growth is 0.159% (active).
